This note sets out measurements from PubChem BioAssay.

Experiment [1] can be described thus: viability loss with induced miR-34 in A549 – imaging, A549 dox-inducible miR-34, nuclei and caspase counts, primary screen (AID 1347080). The following applies: A549 miR-34 inducible, Hoechst nuclei count, 48 h.
The nature of experiment [2]: MELAS cybrid and Rieske KO viability enhancers – cell-based, MELAS cybrids, Rieske KO mouse fibroblasts, CellTiter-Glo, primary screen (AID 1508586;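 active = mean z-score across replicates of 1.96 or higher in either the MELAS or the Rieske mutant cell line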;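 also: z relative to plate mean and SD of compound and empty wells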). As to conditions: low glucose. In general terms: ATP-based viability assays read luminescence as a measure of living cells.
Setting [3] is: stronger effect = lower value, cell number ratio, induced over uninduced.
The mark [4] stands for this setting: measured here: relative caspase fold change +Dox/-Dox.
[5] abbreviates: measured here: total cells with miR-34 induction, stronger effect = lower value.
The mark [6] stands for this setting: measured here: total cells without miR-34 induction.
Setting [7] is: MELAS cybrid survival, CellTiter-Glo 48 h, stronger effect = higher value.
Where [8] appears, read: Rieske KO mouse fibroblast survival, CellTiter-Glo 72 h.

Where “and” joins values, the source holds several entries; their conditions need not be identical. Identical values can stand only once. Calls of active or inactive are those of the source.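 The calls were made as follows, unless noted: active = compounds whose cell count with miR-34 switched on is under 0.7 times the count with it off; inactive = the rest.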
Also: test concentration not given here.

On to `Nc1cc(F)ccc1NC(=O)C=Cc1cnn(CC=Cc2ccccc2)c1`, for which the fold change in experiment [1] (setting [3]) was 0.91 (inactive); in experiment [1] (setting [4]) it was 0.53. Besides, the figures for the cell count in experiment [1] (setting [5]) and in experiment [1] (setting [6]) were 6990 and 7680, respectively. In addition, the z-score is -0.402 (inactive) in experiment [2] (setting [7]) and -2.77 in experiment [2] (setting [8]).

`NC(=O)N1CCC(CC(=O)N2CCC(C3c4ncc(Br)cc4CCc4cc(Cl)cc(Br)c43)CC2)CC1` (stereo not drawn): the fold change in experiment [1] (setting [3]) is 1.04 (inactive); in experiment [1] (setting [4]), 0.678. Also, the cell count in experiment [1] (setting [5]) was 5310; in experiment [1] (setting [6]), 5110. The z-score is -0.458 (inactive) in experiment [2] (setting [7]) and 0.637 in experiment [2] (setting [8]).

`CCOc1ccccc1OC(c1ccccc1)[C@H]1CNCCO1` (stereo partly drawn): the fold change is 0.858 (inactive) in experiment [1] (setting [3]) and 1.73 in experiment [1] (setting [4]). Further, the cell count in experiment [1] (setting [5]) came out at 8800; in experiment [1] (setting [6]), 10300. Also, the z-score in experiment [2] (setting [7]) was -0.71 (inactive); in experiment [2] (setting [8]), -0.166.

For `CC(C=CC1=C(C)CCCC1(C)C)=CC=CC(C)=CC(=O)O`, the fold change in experiment [1] (setting [3]) was 0.957 (inactive) and 0.887 (inactive); in experiment [1] (setting [4]), 0.963 and 0.861. Besides, the cell count was 6860 and 8040 in experiment [1] (setting [5]); 7170 and 9070 in experiment [1] (setting [6]). In addition, the z-score is -0.296 (inactive) and 0.176 (inactive) in experiment [2] (setting [7]); 0.231 and 0.975 in experiment [2] (setting [8]).

Turning to `COCCOC(=O)C1=C(C)NC(C)=C(C(=O)OCC=Cc2ccccc2)C1c1cccc([N+](=O)[O-])c1` (stereo not drawn), the fold change in experiment [1] (setting [3]) was 1.06 (inactive); in experiment [1] (setting [4]) it was 0.275. The cell count in experiment [1] (setting [5]) is 6590; in experiment [1] (setting [6]) it was 6240. Also, the values for the z-score in experiment [2] (setting [7]) and in experiment [2] (setting [8]) were -0.669 (inactive) and 0.105, respectively.

For `Cc1c(Cc2ccc3ccccc3n2)c2cc(F)ccc2n1CC(=O)O`, the fold change in experiment [1] (setting [3]) was 0.985 (inactive); in experiment [1] (setting [4]), 0.424. In addition, the cell count in experiment [1] (setting [5]) was 6920; in experiment [1] (setting [6]) it was 7030. For the same compound, the z-score in experiment [2] (setting [7]) was 0.326 (inactive); in experiment [2] (setting [8]), -0.0715.

As for `COc1cc(-c2cc(-c3cccc(O)c3)cnc2N)cc(OC)c1OC`, the fold change in experiment [1] (setting [3]) was 0.804 (inactive); in experiment [1] (setting [4]), 0.388. The cell count in experiment [1] (setting [5]) stood at 5380; in experiment [1] (setting [6]), 6700. Moreover, the z-score in experiment [2] (setting [7]) is -0.34 (inactive); in experiment [2] (setting [8]) it was -0.00175.

Take `C#C[C@@]1(OC(C)=O)CC[C@H]2[C@@H]3CCC4=CC(OC(C)=O)CC[C@@H]4[C@@H]3CC[C@@]21C` (stereo partly drawn): the values for the fold change in experiment [1] (setting [3]) and in experiment [1] (setting [4]) were 0.978 (inactive) and 0.478, respectively. Further, the cell count came to 8080 in experiment [1] (setting [5]) and 8260 in experiment [1] (setting [6]). Besides, the z-score in experiment [2] (setting [7]) was -0.279 (inactive); in experiment [2] (setting [8]), -0.148.

Consider `COC(=O)NC(C(=O)NC(Cc1ccccc1)C(O)CN(Cc1ccc(-c2ccccn2)cc1)NC(=O)C(NC(=O)OC)C(C)(C)C)C(C)(C)C` (stereo not drawn), for which the fold change was 0.891 (inactive) in experiment [1] (setting [3]) and 0.981 in experiment [1] (setting [4]). The cell count turned out to be 6490 in experiment [1] (setting [5]) and 7280 in experiment [1] (setting [6]). Also, the z-score was -0.349 (inactive) in experiment [2] (setting [7]) and 0.446 in experiment [2] (setting [8]).

`C#CCC(Cc1cnc2nc(N)nc(N)c2n1)c1ccc(C(=O)NC(CCC(=O)O)C(=O)O)cc1` (stereo not drawn): the fold change was 1.12 (inactive) in experiment [1] (setting [3]) and 0.784 in experiment [1] (setting [4]). Also, the cell count worked out at 2390 in experiment [1] (setting [5]) and 2130 in experiment [1] (setting [6]). For the same compound, the z-score in experiment [2] (setting [7]) is -0.188 (inactive); in experiment [2] (setting [8]), 0.624.

`COc1c(C)c2c(c(O)c1CC=C(C)CCC(=O)OCCN1CCOCC1)C(=O)OC2`: the results for the fold change in experiment [1] (setting [3]) and in experiment [1] (setting [4]) were 0.917 (inactive) and 1.06, respectively. The cell count in experiment [1] (setting [5]) worked out at 1830; in experiment [1] (setting [6]) it was 1990. The z-score was 0.827 (inactive) in experiment [2] (setting [7]) and -0.579 in experiment [2] (setting [8]).

For the compound `C=C1CC[C@H]2[C@@](C)(CCC(O)[C@@]2(C)CO)C1CC=C1C(=O)OCC1O` (stereo partly drawn), the fold change is 0.97 (inactive) in experiment [1] (setting [3]) and 0.896 in experiment [1] (setting [4]). For the same compound, the cell count is 6090 in experiment [1] (setting [5]) and 6280 in experiment [1] (setting [6]). Besides, the z-score in experiment [2] (setting [7]) was -0.657 (inactive); in experiment [2] (setting [8]), -0.629.

Turning to `C=CC1CN2CC[C@H]1C[C@H]2C(O)c1ccnc2ccc(OC)cc12` (stereo partly drawn), the fold change in experiment [1] (setting [3]) is 0.964 (inactive); in experiment [1] (setting [4]) it was 0.844. Besides, the cell count in experiment [1] (setting [5]) came to 8110; in experiment [1] (setting [6]), 8420. The results for the z-score in experiment [2] (setting [7]) and in experiment [2] (setting [8]) were -0.205 (inactive) and -0.396, respectively.

Take `CN1[C@@H]2CC(OC(=O)C(CO)c3ccccc3)C[C@H]1[C@@H]1O[C@H]12` (stereo partly drawn): the results for the fold change in experiment [1] (setting [3]) and in experiment [1] (setting [4]) were 0.946 (inactive) and 0.844, respectively. Moreover, the cell count in experiment [1] (setting [5]) turned out to be 9480; in experiment [1] (setting [6]) it was 10000. Further, the z-score in experiment [2] (setting [7]) is -0.356 (inactive); in experiment [2] (setting [8]), 0.736.

`Nc1ncnc2c1ncn2C1OC(CO)C(O)C1O` (stereo not drawn): the fold change is 0.838 (inactive) and 0.824 (inactive) in experiment [1] (setting [3]); 0.867 and 1.17 in experiment [1] (setting [4]). Moreover, the cell count in experiment [1] (setting [5]) is 6490 and 8470; in experiment [1] (setting [6]) it was 7740 and 10300. The z-score in experiment [2] (setting [7]) was -0.00177 (inactive) and -0.197 (inactive); in experiment [2] (setting [8]) it was -2.04 and 0.972.

On to `C=CCc1ccc(O)c(-c2cc(CC=C)ccc2O)c1`, for which the figures for the fold change in experiment [1] (setting [3]) and in experiment [1] (setting [4]) were 0.923 (inactive) and 0.657, respectively. The cell count came to 7490 in experiment [1] (setting [5]) and 8120 in experiment [1] (setting [6]). Further, the z-score is 0.173 (inactive) in experiment [2] (setting [7]) and -0.0672 in experiment [2] (setting [8]).

Regarding `COc1cc(F)c(F)c(Nc2ccc(I)cc2F)c1NS(=O)(=O)C1(CC(O)CO)CC1` (stereo not drawn), the results for the fold change in experiment [1] (setting [3]) and in experiment [1] (setting [4]) were 0.923 (inactive) and 0.76, respectively. The figures for the cell count in experiment [1] (setting [5]) and in experiment [1] (setting [6]) were 2970 and 3220, respectively. Further, the values for the z-score in experiment [2] (setting [7]) and in experiment [2] (setting [8]) were -0.764 (inactive) and -0.645, respectively.

Turning to `O=C(NN=Cc1ccc([N+](=O)[O-])o1)c1ccc(O)cc1`, the fold change in experiment [1] (setting [3]) is 1.02 (inactive); in experiment [1] (setting [4]), 0.454. Besides, the cell count amounted to 8470 in experiment [1] (setting [5]) and 8320 in experiment [1] (setting [6]). Also, the z-score is -0.586 (inactive) in experiment [2] (setting [7]) and -0.436 in experiment [2] (setting [8]).

As for `CCN(CC)CCN(Cc1ccc(-c2ccc(C(F)(F)F)cc2)cc1)C(=O)Cn1c(SCc2ccc(F)cc2)nc(=O)c2c1CCC2`, the fold change is 0.577 (active) in experiment [1] (setting [3]) and 1.58 in experiment [1] (setting [4]). Moreover, the cell count in experiment [1] (setting [5]) is 1110; in experiment [1] (setting [6]), 1920. The z-score was -0.397 (inactive) in experiment [2] (setting [7]) and -1.15 in experiment [2] (setting [8]).

As to `CC(=O)NC1C(N=C(N)N)C=C(C(=O)O)O[C@H]1C(O)C(O)CO` (stereo partly drawn), the fold change in experiment [1] (setting [3]) is 0.903 (inactive); in experiment [1] (setting [4]), 0.622. Further, the cell count stood at 9700 in experiment [1] (setting [5]) and 10700 in experiment [1] (setting [6]). In addition, the z-score in experiment [2] (setting [7]) is -0.333 (inactive); in experiment [2] (setting [8]), 0.922.

For the compound `C[N+]1(C)[C@@H]2CC(OC(=O)C(O)(c3cccs3)c3cccs3)C[C@H]1C1OC12` (stereo partly drawn), the results for the fold change in experiment [1] (setting [3]) and in experiment [1] (setting [4]) were 0.933 (inactive) and 0.479, respectively. The cell count in experiment [1] (setting [5]) amounted to 9300; in experiment [1] (setting [6]) it was 9960. Further, the z-score in experiment [2] (setting [7]) was -0.398 (inactive); in experiment [2] (setting [8]) it was -0.0197.

For `C=CC(C)(O)CCC1[C@@]2(C)CCCC(C)(C)C2CC[C@@]1(C)O` (stereo partly drawn), the fold change was 0.916 (inactive) in experiment [1] (setting [3]) and 0.879 in experiment [1] (setting [4]). The cell count in experiment [1] (setting [5]) was 8210; in experiment [1] (setting [6]), 8970. The z-score was -0.292 (inactive) in experiment [2] (setting [7]) and -0.0842 in experiment [2] (setting [8]).

As to `CC1C[C@H]2[C@@H]3CCC4=CC(=O)C=C[C@]4(C)[C@@H]3C(=O)C[C@]2(C)[C@]1(O)C(=O)CO` (stereo partly drawn), the fold change is 1.57 (inactive) in experiment [1] (setting [3]) and 0.521 in experiment [1] (setting [4]). Further, the cell count in experiment [1] (setting [5]) came to 7500; in experiment [1] (setting [6]) it was 4760. The z-score was -0.4 (inactive) in experiment [2] (setting [7]) and 0.152 in experiment [2] (setting [8]).
